Experimental data: PubChem BioAssay AID1159580 (chemical genetic matrix, 2015)
Where “and” joins values, the source holds several entries; their conditions need not be identical. Equal entries are not always repeated. Hit rate of the full screen: of about 5,500 compounds, about 2,000 (36%) were called active. Roughly 18% stayed inconclusive and do not appear here. No stated cut-off is given here; in the data, active means normalized growth mostly below about 0.91 (no sharp cut-off); inconclusive means no clear call, values can overlap the other calls; inactive means mostly above about 0.92. The list shows a part of the results.

Test: chemical genetic growth profiling, strain panel (AID 1159580);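 further: tested at 20 µM; growth read once vehicle control cultures reached saturation at 30 °C; 1 = growth at the plate median or of vehicle wells; lower values mean less growth of the strain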
Conditions: S. cerevisiae deletion strains, growth OD

Measured: normalized growth

O=c1ccc2cc(O[C@@H]3O[C@H](CO)[C@@H](O)[C@H](O)[C@H]3O)c(O)cc2o1
inactive: locus YAL013W, strain DEP1, hits give low values 1.04 | locus YAL021C, strain ccr4, hits give low values 0.991 | locus YAL026C, strain drs2, hits give low values 0.997 | locus YAL030W, strain snc1, hits give low values 0.971 | locus YBL061C, strain skt5, hits give low values 0.972 | locus YBR009C, strain hhf1, hits give low values 1.01 | locus YBR021W, strain FUR4, hits give low values 1.06 | locus YBR023C, strain chs3, hits give low values 0.983 | locus YBR171W, strain sec66, hits give low values 0.956 | locus YBR229C, strain ROT2, hits give low values 1.02 | locus YBR231C, strain swc5, hits give low values 0.982 | locus YBR279W, strain paf1, hits give low values 0.988 | locus YCL011C, strain gbp2, hits give low values 0.99 | locus YCL016C, strain dcc1, hits give low values 0.999 | locus YCL029C, strain bik1, hits give low values 0.998 | locus YCL061C, strain MRC1, hits give low values 0.983 | locus YCL069W, strain vba3, hits give low values 0.977 | locus YCR088W, strain abp1, hits give low values 0.978 | locus YDL005C, strain med2, hits give low values 0.958 | locus YDL035C, strain GPR1, hits give low values 1.04 | locus YDL040C, strain nat1, hits give low values 0.976 | locus YDL074C, strain BRE1, hits give low values 1.02 | locus YDL101C, strain DUN1, hits give low values 1.01 | locus YDL134C, strain PPH21, hits give low values 1.02 | locus YDL185W, strain tfp1, hits give low values 1 | locus YDL192W, strain arf1, hits give low values 0.991 | locus YDR001C, strain nth1, hits give low values 0.987 | locus YDR069C, strain doa4, hits give low values 0.977 | locus YDR101C, strain arx1, hits give low values 0.995 | locus YDR137W, strain rgp1, hits give low values 1 | locus YDR159W, strain sac3, hits give low values 0.978 | locus YDR162C, strain NBP2, hits give low values 1.04 | locus YDR195W, strain ref2 0.875 | locus YDR297W, strain sur2, hits give low values 0.988 | locus YDR318W, strain mcm21, hits give low values 0.999 | locus YDR334W, strain swr1, hits give low values 0.982 | locus YDR335W, strain msn5, hits give low values 0.995 | locus YDR388W, hits give low values 0.986 | locus YDR392W, strain spt3, hits give low values 1.02 | locus YDR502C, strain sam2, hits give low values 0.993 | locus YEL003W, strain gim4, hits give low values 0.986 | locus YEL037C, strain rad23, hits give low values 0.982 | locus YEL061C, strain CIN8 (second series), hits give low values 0.974 | locus YEL061C, strain CIN8, hits give low values 1.01 | locus YER015W, strain faa2, hits give low values 0.992 | locus YER016W, strain bim1, hits give low values 0.983 | locus YER110C, hits give low values 0.99 | locus YER111C, strain swi4, hits give low values 0.961 | locus YER155C, strain BEM2 (second series), hits give low values 0.927 | locus YER155C, strain BEM2, hits give low values 1 | locus YER167W, strain BCK2, hits give low values 1.02 | locus YFR010W, strain ubp6, hits give low values 0.974 | locus YGL078C, strain dbp3, hits give low values 0.997 | locus YGL086W, strain mad1, hits give low values 0.979 | locus YGL167C, strain pmr1, hits give low values 0.964 | locus YGL173C, strain kem1, hits give low values 0.977 | locus YGL227W, strain vid30, hits give low values 0.981 | locus YGL240W, strain doc1, hits give low values 0.981 | locus YGL248W, strain PDE1, hits give low values 1.03 | locus YGL253W, strain hxk2, hits give low values 0.994 | locus YGR135W, strain pre9, hits give low values 0.995 | locus YGR252W, strain gcn5, hits give low values 0.997 | locus YHR013C, strain ard1, hits give low values 0.963 | locus YHR027C, strain rpn1, hits give low values 0.978 | locus YHR030C, strain SLT2, hits give low values 1.01 and 1.03 | locus YHR079C, strain IRE1 (second series), hits give low values 0.99 | locus YHR079C, strain IRE1, hits give low values 1.02 | locus YHR094C, strain hxt1, hits give low values 0.995 | locus YHR129C, strain ARP1, hits give low values 1.02 | locus YHR142W, strain chs7, hits give low values 0.982 | locus YHR200W, strain rpn10, hits give low values 0.999 | locus YIL066C, strain RNR3, hits give low values 1.05 | locus YIL073C, strain SPO22, hits give low values 1.02 | locus YIL125W, strain kgd1, hits give low values 0.995 | locus YIR030C, strain dcg1, hits give low values 0.986 | locus YJL092W, strain hpr5, hits give low values 0.994 | locus YJL095W, strain BCK1 (second series), hits give low values 0.973 | locus YJL095W, strain BCK1, hits give low values 1.01 and 1.02 | locus YJL115W, strain asf1, hits give low values 0.971 | locus YJL129C, strain trk1, hits give low values 0.993 | locus YJL134W, strain LCB3, hits give low values 1.01 | locus YJL154C, strain vps35, hits give low values 0.98 | locus YJL164C, strain tpk1, hits give low values 0.991 | locus YJL166W, strain qcr8, hits give low values 0.962 | locus YJL168C, strain set2, hits give low values 0.987 | locus YJL187C, strain SWE1 (second series), hits give low values 1.01 | locus YJR043C, strain POL32, hits give low values 1.04 | locus YJR066W, strain TOR1, hits give low values 0.954 | locus YKL009W, strain mrt4, hits give low values 0.978 | locus YKL068W, hits give low values 1 | locus YKL085W, strain MDH1 (second series), hits give low values 0.996 | locus YKL085W, strain MDH1, hits give low values 0.996 | locus YKL160W, strain elf1, hits give low values 0.992 | locus YKR001C, strain vps1, hits give low values 0.983 | locus YKR026C, strain gcn3, hits give low values 0.964 | locus YKR091W, strain srl3, hits give low values 0.971 | locus YLL001W, strain dnm1, hits give low values 0.962 | locus YLL026W, hits give low values 0.988 | locus YLL041C, strain sdh2, hits give low values 0.971 | locus YLR027C, strain aat2, hits give low values 0.983 | locus YLR039C, strain RIC1, hits give low values 1.03 | locus YLR058C, strain SHM2, hits give low values 1.02 | locus YLR102C, strain apc9, hits give low values 1 | locus YLR113W, strain HOG1, hits give low values 1.01 | locus YLR221C, strain rsa3, hits give low values 1.03 | locus YLR258W, strain gsy2, hits give low values 0.973 | locus YLR262C, strain YPT6 (second series), hits give low values 0.955 | locus YLR262C, strain YPT6, hits give low values 1.08 | locus YLR268W, strain sec22, hits give low values 0.989 | locus YLR320W, strain mms22, hits give low values 0.984 | locus YLR330W, strain CHS5, hits give low values 1.02 | locus YLR342W, strain FKS1 (second series), hits give low values 1.03 | locus YLR342W, strain FKS1, hits give low values 0.973 | locus YLR357W, strain rsc2, hits give low values 0.96 | locus YLR370C, strain arc18, hits give low values 0.989 | locus YLR371W, strain rom2, hits give low values 0.993 | locus YLR384C, strain iki3, hits give low values 0.97 | locus YLR418C, strain cdc73, hits give low values 1.03 | locus YML016C, strain PPZ1, hits give low values 1.02 | locus YML032C, strain rad52, hits give low values 1.01 | locus YML120C, strain ndi1, hits give low values 0.978 | locus YML124C, strain tub3, hits give low values 0.991 | locus YMR058W, strain fet3, hits give low values 0.978 | locus YMR078C, strain ctf18, hits give low values 0.99 | locus YMR125W, strain sto1, hits give low values 0.97 | locus YMR129W, hits give low values 0.991 | locus YMR205C, strain PFK2, hits give low values 0.962 | locus YMR223W, strain ubp8, hits give low values 0.99 | locus YMR231W, strain pep5, hits give low values 0.971 | locus YMR307W, strain GAS1, hits give low values 1.09 | locus YNL067W, strain RPL9B, hits give low values 1.01 | locus YNL071W, strain lat1, hits give low values 0.993 | locus YNL128W, strain TEP1, hits give low values 1.03 | locus YNL183C, strain NPR1, hits give low values 0.962 | locus YNL209W, strain ssb2, hits give low values 0.993 | locus YNL233W, strain BNI4, hits give low values 1.01 | locus YNL248C, strain rpa49, hits give low values 1.01 | locus YNL250W, strain rad50, hits give low values 1.02 | locus YNL271C, strain bni1, hits give low values 0.993 | locus YNL298W, strain CLA4, hits give low values 0.985 | locus YNL307C, strain MCK1, hits give low values 1 | locus YNL322C, strain KRE1 (second series), hits give low values 0.947 | locus YNR049C, strain mso1, hits give low values 0.973 | locus YNR052C, strain pop2, hits give low values 0.994 | locus YOL012C, strain htz1 0.76 | locus YOL147C, strain pex11, hits give low values 0.996 | locus YOR001W, strain rrp6, hits give low values 0.987 | locus YOR061W, strain CKA2, hits give low values 1.02 | locus YOR069W, strain VPS5, hits give low values 1.01 | locus YOR070C, strain gyp1, hits give low values 0.981 | locus YOR080W, strain dia2, hits give low values 0.948 | locus YOR083W, strain WHI5, hits give low values 0.981 | locus YOR106W, strain vam3, hits give low values 0.97 | locus YOR136W, strain idh2, hits give low values 0.991 | locus YOR144C, strain elg1, hits give low values 0.999 | locus YOR184W, strain ser1, hits give low values 0.997 | locus YOR231W, strain MKK1, hits give low values 1.04 | locus YOR265W, strain rbl2, hits give low values 0.984 | locus YOR270C, strain vph1, hits give low values 1 | locus YOR290C, strain snf2, hits give low values 1 | locus YOR316C, strain cot1, hits give low values 0.991 | locus YPL051W, strain arl3, hits give low values 0.99 | locus YPL078C, strain atp4, hits give low values 0.962 | locus YPL106C, strain sse1, hits give low values 0.962 | locus YPL240C, strain hsp82, hits give low values 0.968 | locus YPL241C, strain CIN2, hits give low values 1.01 | locus YPL256C, strain CLN2, hits give low values 1.02 | locus YPR119W, strain clb2, hits give low values 0.99 | locus YPR141C, strain kar3, hits give low values 0.996 | locus YPR163C, strain tif3, hits give low values 0.987 | locus YPR167C, strain met16, hits give low values 0.986 | strain wtn01, hits give low values 0.997
